The nature of test [1]: Nuclear factor erythroid 2-related factor 2/antioxidant responsive element (Nrf2/ARE) small molecule agonists: qHTS cell viability counter screen in human keratinocytes (AID 1919968; active means well fitted cell-killing curve with a large enough effect in the repeat runs; further: nearly all actives have a fitted effect of over 55% in size; further: potency means the concentration at half of the fitted maximal effect). The essentials: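 Cells of the KeratinoSens line were plated at 1,500 per well and left for 5 h before compound transfer from DMSO stocks. After a 23 h incubation (37 C, 5% CO2), CellTiter-Fluor was added. Signal was taken as fluorescence intensity 1 h later.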

Test [2] is described as follows: Nuclear factor erythroid 2-related factor 2/antioxidant responsive element (Nrf2/ARE) small molecule agonists: luciferase reporter gene qHTS assay in human keratinocytes (AID 1919969). Further: nearly all actives have a fitted effect of over 35% in size. Further: potency means the concentration at half of the fitted maximal effect. In general terms: Reporter assays use an easily measured gene product as a stand-in for the process of interest.
In test [3] the target is Gonadotropin-releasing hormone receptor (Homo sapiens) (UniProt P30968). Briefly: Human gonadotropin-releasing hormone receptor (GnRHR) small molecule agonists, calcium flux assay in GnRHR-HEK293 cells (AID 1920063). Further: nearly all actives have a fitted effect of over 35% in size. The essentials:
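Compounds dissolved in DMSO are pin-transferred onto dye-loaded GnRHR-HEK293 cells, which were seeded 18 h before at 37 C/5% CO2. Calcium signal is read as fluorescence intensity at 1 s intervals for 3 min.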
On the technique in general: Calcium assays in cells follow changes in intracellular calcium, usually with a dye or a luminescent sensor.

Test [4] can be described thus: G protein-coupled receptor (GPCR) small molecule agonists, calcium flux assay: HEK293 wild type cell line counter screen (AID 1920065). The method, boiled down:
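Tox21 10K compounds, 15 concentrations each in triplicate, pin-transferred in DMSO onto dye-loaded cells; kinetic read at 480/540 nm for 3 min, 1 s intervals.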

Test [5] can be described thus: p53 small molecule agonists, cell-based qHTS assay with human liver microsomes (AID 1963577).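 Further: p53 response element beta-lactamase reporter cells with liver microsomes plus NADPH.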 The essentials:
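With metabolic activation: human liver microsomes (0.5 mg/mL final) plus NADPH (0.5 mg/mL final) added alongside compounds to p53RE-bla cells; 16 h 37 C exposure; beta-lactamase read by LiveBLAzer fluorescence.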
(In qHTS, concentration-response curves come from the screen itself.)

Test [6] can be described thus: p53 small molecule agonists, cell-based qHTS assay with rat liver microsomes (AID 1963578). The method, boiled down: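 Metabolic activation by rat liver microsomes and NADPH, each 0.5 mg/mL final, added right after compounds to p53RE-bla reporter cells (4,000/well, plated 5 h earlier). 16 h at 37 C, then LiveBLAzer substrate for 2 h at room temperature in the dark; fluorescence read-out.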

The nature of test [7]: p53 small molecule agonists, cell-based qHTS assay with human liver microsomes: qHTS cell viability counter screen (AID 1963579). Further: nearly all actives have a fitted effect of over 45% in size. Further: potency means the concentration at half of the fitted maximal effect. The method, boiled down: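 Metabolic activation used human liver microsomes and NADPH, both 0.5 mg/mL final, over 16 hours at 37 C on p53RE-bla cells (4,000/well). Cytotoxicity measured by CellTiter-Glo luminescence, 30 min at room temperature.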

Test [8] in a line: p53 small molecule agonists, cell-based qHTS assay with rat liver microsomes: qHTS cell viability counter screen (AID 1963580). Further: nearly all actives have a fitted effect of over 45% in size. Further: potency means the concentration at half of the fitted maximal effect. The essentials:
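After the beta-lactamase ratio was read, CellTiter-Glo was added to the same wells and luminescence measured at 30 min; cells had been treated 16 h at 37 C with compounds, rat liver microsomes and NADPH (0.5 mg/mL final each).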

Test [9] in a line: p53 small molecule agonists, cell-based qHTS assay: qHTS cell viability counter screen (AID 1963581). Further: nearly all actives have a fitted effect of over 45% in size. Further: potency means the concentration at half of the fitted maximal effect. The method, boiled down: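 ATP content measured by luminescence in HCT-116 p53RE-bla cells treated 16 h at 37 C, same wells as the reporter screen.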
Test [10] in a line: p53 small molecule agonists, cell-based qHTS assay (AID 1963582; active means well fitted activation curve with a large enough effect in the signal ratio in the repeat runs, not every such curve was filed as active; the % refers to the signal ratio). The method, boiled down:
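16 h compound exposure (37 C) of p53 response element–bla cells, preceded by 5 h recovery at 37 C/5% CO2; read-out via LiveBLAzer B/G FRET substrate, 2 h RT, fluorescence intensity.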

In test [11] the target is 5-hydroxytryptamine receptor 2A (Homo sapiens) (UniProt P28223). As to the kind of experiment: 5-hydroxytryptamine receptor 2A (HTR2A) small molecule antagonists, cell-based qHTS assay (AID 1963586). Further: nearly all actives have a fitted effect of over 45% in size. The method, boiled down: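 CHO cells stably expressing human HTR2A were plated for 18 h at 37 C, then loaded with calcium dye for 1 h. Compounds were preincubated 5 min at room temperature before DOI (4 nM solution) was added. Kinetic fluorescence was read for 3 min.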

For test [12] the target is unchanged. Briefly: 5-hydroxytryptamine receptor 2A (HTR2A) small molecule agonists, cell-based qHTS assay (AID 1963587). Further: nearly all actives have a fitted effect of over 30% in size. The essentials: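 CHO cells stably expressing human HTR2A, plated 18 h, loaded with calcium dye 1 h at 37 C. Agonist mode: compounds added and intracellular calcium fluorescence recorded kinetically for 2 min at 1 sec intervals.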
The target of test [13] is Muscarinic acetylcholine receptor M1 (Homo sapiens) (UniProt P11229). As to the kind of experiment: Cholinergic receptor muscarinic 1 (CHRM1) small molecule antagonists, cell-based qHTS assay (AID 1963588). Further: nearly all actives have a fitted effect of over 40% in size. Further: potency means the concentration at half of the fitted maximal effect. The method, boiled down:
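Compounds were tested at 15 concentrations in three independent runs. Dye-loaded CHRM1-CHO cells were exposed 5 min at room temperature before stimulation by acetylcholine added at 50nM. Intracellular calcium was read kinetically on FDSS for 3 min.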

For test [14] the target is unchanged. Briefly: Cholinergic receptor muscarinic 1 (CHRM1) small molecule agonists, cell-based qHTS assay (AID 1963589). Further: nearly all actives have a fitted effect of over 35% in size. The essentials: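 Homogeneous fluorescence calcium flux, agonist mode. Human M1-expressing CHO cells; compound dosed at 15 concentrations, three independent runs; signal sampled every 1 sec.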
A short description of test [15]: cAMP Responsive Elements (CRE) small molecule agonists, cell-based qHTS assay (AID 1963590). The essentials: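 HEK 293T cells stably bearing CRE-bla were plated at 2,000 cells per well and rested 18 h. Compounds, positive controls or DMSO were added for 3 h at 37 C. LiveBLAzer B/G substrate was then loaded for 2 h at room temperature.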
Test [16] is described as follows: cAMP Responsive Elements (CRE) small molecule antagonists, cell-based qHTS assay (AID 1963591; active means well fitted inhibition curve with a large enough effect in the signal ratio in the repeat runs, not every such curve was filed as active; the % refers to the signal ratio). The essentials:
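First, CRE-bla HEK293T cells settled 18 h at 37 C. Next, compound and 0.25 uM final NKH477 were applied for 3 h. Last, LiveBLAzer B/G substrate was loaded for 2 h at room temperature.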

Test [17] has as its target D(2) dopamine receptor (Homo sapiens) (UniProt P14416). Briefly: Dopamine D2 receptor (DRD2) small molecule agonists, cell-based qHTS assay (AID 1963594). Further: nearly all actives have a fitted effect of over 35% in size. The essentials: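 HEK293 cells stably expressing human DRD2, pre-treated with PDE inhibitor Ro20-1724 (0.1 mM final) and compound 10 min at room temperature, then stimulated with NKH477 (200nM […]) for 30 min. cAMP read by HTRF (665/620 nm).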

For test [18] the target is unchanged. As to the kind of experiment: Dopamine D2 receptor (DRD2) small molecule antagonists, cell-based qHTS assay (AID 1963595; active means well fitted inhibition curve with a large enough effect in the signal ratio in the repeat runs, with a control signal flat; the % refers to the signal ratio; further: potency means the concentration at half of the fitted maximal effect). The essentials:
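HEK293 cells stably expressing DRD2, preincubated with 0.1 mM Ro20-1724 and compounds 10 min, were stimulated with 200 nM NKH477 plus 12 nM quinpirole for 30 min at room temperature; cAMP measured by HTRF (665/620 nm).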

Test [19] has as its target Beta-2 adrenergic receptor (Homo sapiens) (UniProt P07550). Briefly: Adrenergic beta2 receptor (ADRB2) small molecule antagonists, cell-based qHTS assay (AID 1963592). Further: series mostly up to about 92 µM; nearly all actives have a fitted effect of over 50% in size. The method, boiled down: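 Assay format: CHO-ADRB2 cells, 18-20hr seeding at 37C/5% CO2, then compound plus 1nM isoproterenol agonist mix for 0.5hr RT. Homogeneous time-resolved fluorescence cAMP detection after 1hr, expressed as 665/615 nm ratio.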

Each structure is given as a SMILES string. Values joined by “and” are separate entries in the source; they are usually repeats but may differ in a detail not shown here. Equal values may be shown once. Inconclusive results are not listed. A structure can be active in one record and inactive in another. Active and inactive are the calls of the source. Unless noted, the call rests on the fitted dose curve.

Chain of Muscarinic acetylcholine receptor M1 (Homo sapiens) (P11229 whole entry, looked up): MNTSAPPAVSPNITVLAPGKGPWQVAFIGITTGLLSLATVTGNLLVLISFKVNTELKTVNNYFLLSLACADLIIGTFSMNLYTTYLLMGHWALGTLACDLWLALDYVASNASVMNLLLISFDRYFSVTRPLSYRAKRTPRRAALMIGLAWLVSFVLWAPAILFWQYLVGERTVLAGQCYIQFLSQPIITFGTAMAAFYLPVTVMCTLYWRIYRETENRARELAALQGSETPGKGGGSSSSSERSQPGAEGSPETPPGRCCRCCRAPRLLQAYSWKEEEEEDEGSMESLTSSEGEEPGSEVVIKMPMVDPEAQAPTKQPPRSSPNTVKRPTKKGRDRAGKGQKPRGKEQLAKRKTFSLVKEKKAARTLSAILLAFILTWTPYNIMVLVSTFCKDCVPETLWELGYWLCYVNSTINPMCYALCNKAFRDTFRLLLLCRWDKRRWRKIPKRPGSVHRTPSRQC
Chain of Gonadotropin-releasing hormone receptor (Homo sapiens) (P30968 whole entry, looked up): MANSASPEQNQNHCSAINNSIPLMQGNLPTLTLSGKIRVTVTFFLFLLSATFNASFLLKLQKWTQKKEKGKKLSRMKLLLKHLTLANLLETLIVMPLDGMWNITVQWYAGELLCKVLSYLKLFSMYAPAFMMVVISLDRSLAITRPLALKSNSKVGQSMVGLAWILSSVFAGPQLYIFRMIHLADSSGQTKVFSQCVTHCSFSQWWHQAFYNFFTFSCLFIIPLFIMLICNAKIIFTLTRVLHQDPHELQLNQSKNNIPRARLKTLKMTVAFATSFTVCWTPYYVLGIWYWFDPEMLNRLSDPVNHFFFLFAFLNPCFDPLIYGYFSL
Chain of D(2) dopamine receptor (Homo sapiens) (P14416 whole entry, looked up): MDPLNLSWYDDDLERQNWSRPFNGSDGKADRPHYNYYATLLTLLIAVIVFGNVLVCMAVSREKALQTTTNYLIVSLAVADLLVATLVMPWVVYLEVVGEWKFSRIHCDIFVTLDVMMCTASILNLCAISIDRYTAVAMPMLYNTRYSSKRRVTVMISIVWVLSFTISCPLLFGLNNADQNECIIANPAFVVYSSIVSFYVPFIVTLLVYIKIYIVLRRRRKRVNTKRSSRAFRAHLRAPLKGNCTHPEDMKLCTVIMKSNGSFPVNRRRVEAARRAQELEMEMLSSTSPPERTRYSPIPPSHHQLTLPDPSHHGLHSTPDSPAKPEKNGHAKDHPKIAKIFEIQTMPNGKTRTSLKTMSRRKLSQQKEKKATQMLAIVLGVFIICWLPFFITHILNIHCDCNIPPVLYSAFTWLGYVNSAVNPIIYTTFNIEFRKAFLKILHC
Chain of Beta-2 adrenergic receptor (Homo sapiens) (P07550 whole entry, looked up): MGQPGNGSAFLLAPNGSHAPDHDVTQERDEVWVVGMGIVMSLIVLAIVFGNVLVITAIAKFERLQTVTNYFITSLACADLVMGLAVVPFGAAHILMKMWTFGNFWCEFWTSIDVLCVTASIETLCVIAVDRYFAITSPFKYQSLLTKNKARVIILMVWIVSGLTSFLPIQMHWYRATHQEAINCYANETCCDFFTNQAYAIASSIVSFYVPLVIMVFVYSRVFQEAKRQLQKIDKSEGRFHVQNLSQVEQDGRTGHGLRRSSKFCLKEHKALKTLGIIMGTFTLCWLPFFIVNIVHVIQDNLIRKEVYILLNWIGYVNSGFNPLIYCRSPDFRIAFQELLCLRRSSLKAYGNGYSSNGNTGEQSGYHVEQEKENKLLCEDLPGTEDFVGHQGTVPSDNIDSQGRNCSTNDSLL
Chain of 5-hydroxytryptamine receptor 2A (Homo sapiens) (P28223 whole entry, looked up): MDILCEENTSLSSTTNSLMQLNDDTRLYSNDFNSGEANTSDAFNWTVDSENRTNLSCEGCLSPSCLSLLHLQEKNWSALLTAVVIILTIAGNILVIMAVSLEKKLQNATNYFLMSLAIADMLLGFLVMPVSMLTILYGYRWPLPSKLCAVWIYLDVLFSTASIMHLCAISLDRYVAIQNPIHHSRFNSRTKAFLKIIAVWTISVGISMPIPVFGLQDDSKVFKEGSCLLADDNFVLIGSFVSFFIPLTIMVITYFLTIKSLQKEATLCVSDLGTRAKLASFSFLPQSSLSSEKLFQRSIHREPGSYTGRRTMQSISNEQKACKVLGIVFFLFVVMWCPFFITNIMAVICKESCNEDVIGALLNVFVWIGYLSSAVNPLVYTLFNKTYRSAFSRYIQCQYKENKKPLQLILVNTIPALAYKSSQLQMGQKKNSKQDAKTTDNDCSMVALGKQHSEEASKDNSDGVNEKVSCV

Consider `COc1cc(-c2ccc(N)c(OC)c2)ccc1N`, for which the Potency entry in [1], in test [2], in [3], in test [4], in test [5] and in test [6] was “inactive” each time. The Potency entry in test [7], in test [8], in test [9], in test [10], in test [11] and in [12] was “inactive” each time. For the same compound, the Potency entry in [13], in test [14], in [15], in test [16], in [17] and in test [18] was “inactive” in each case.

On to `CC1(C)C(C=C(Cl)Cl)C1C(=O)OC(C#N)c1ccc(F)c(Oc2ccccc2)c1` (stereo unspecified), for which the Potency entry in test [1], in test [2], in [3], in test [4], in [5] and in test [6] was “inactive” each time. The Potency entry in [7], in test [8], in [9], in [11], in test [12] and in [13] was “inactive” in each case. The Potency entry in test [15], in test [16], in test [19], in test [17] and in test [18] was “inactive” throughout.

Take `C=CCN(CC=C)C(=O)C(Cl)Cl`: the Potency entry in test [1], in test [2], in test [3], in test [4], in test [6] and in test [7] was “inactive” throughout. In addition, the Potency result in test [8], in [9], in test [11], in test [12], in test [13] and in test [14] was “inactive” each time. Also, the Potency entry in test [15], in [16], in test [19], in [17] and in [18] was “inactive” throughout.

For `O=C(Cc1ccccc1)c1ccccc1`, the Potency result in [1], in test [2], in [3], in [4], in test [5] and in test [6] was “inactive” in each case. The Potency entry in test [7], in test [8], in [9], in [12], in [13] and in [14] was “inactive” throughout. The Potency entry in test [15], in [16], in test [19], in test [17] and in test [18] was “inactive” in each case.

On to `CC(Cl)C(=O)O` (stereo unspecified), for which the Potency entry in test [1], in test [2], in [3], in test [4], in test [5] and in test [8] was “inactive” each time. Also, the Potency entry in [9], in test [10], in test [11], in test [12], in test [13] and in [14] was “inactive” in each case. Also, the Potency entry in test [15], in test [16], in test [19], in test [17] and in test [18] was “inactive” throughout.

For `CCC(C)(C)c1ccc(O)c(C(C)(C)CC)c1`, the Potency in test [1] was 13.5 µM (active) and 24.3 µM (active); in test [2], 7.7 µM (active); in [7] it was 45.3 µM (active) and 25.7 µM (active); in test [8], “inactive and 25.7 µM (active)”; in test [9], 18 µM (active) and 22.9 µM (active); in test [13], 20.9 µM (active). Moreover, the Potency entry in [18] was “inactive and 43.3 µM (active)”. For the same compound, the Potency entry in test [3], in [4], in test [5], in test [6], in test [14] and in test [19] was “inactive” in each case. Besides, in test [17], the Potency result was “inactive”.

Turning to `[CH3][Sn]([CH3])([Cl])[Cl]`, the Potency entry in [1], in test [3], in [4], in test [7], in test [8] and in test [9] was “inactive” each time. Besides, the Potency result in test [11], in test [12], in [13], in test [14], in [15] and in test [16] was “inactive” throughout. The Potency entry in [19], in test [17] and in [18] was “inactive” in each case. Also, the Potency in test [2] was 55.4 µM (active) and inactive.
